Data published in PubChem BioAssay.
For some assays here: Entries with a potency or affinity are not part of this list. The source made the active and inactive calls. Unless noted, how the calls were made is not given here.

How the values were obtained:
[1] = antimalarial activity against Dd2 strain (AID 2302;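 active means growth inhibition above 50% at the single 2 µM test dose, taken to imply half-maximal potency below 2 µM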;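 further: 0% = DMSO untreated growth and 100% = chloroquine plus artemisinin killed control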); conditions: P. falciparum Dd2 in RBCs, LDH growth readout, 72 h; at 2 µM; stronger effect = higher value
[2] = HepG2 cytotoxicity, primary screen, cytotoxicity control for P. falciparum antimalarial project, cell-based, ATP luminescence (AID 2303;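 active means inhibition above 50%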;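 further: 0% = DMSO wells and 100% = digitonin-killed cells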); conditions: HepG2 viability, 24-48 h, at 10 µM, stronger effect = higher value
[3] = target: L-lactate dehydrogenase (Plasmodium falciparum (isolate CDC / Honduras)) (UniProt Q27743); experiment: PfLDH activity inhibition – cell lysate, 3D7 strain, counter-screen for P. falciparum growth inhibition project (AID 2304);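 further: 0% = vehicle and 100% = reference inhibitor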; conditions: P. falciparum 3D7 crude extract, LDH APAD/NBT absorbance; at 2 µM; stronger effect = higher value
[4] = inhibition of 3D7 malaria parasite growth – strain 3D7 (AID 2306);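 further: 0% = DMSO wells and 100% = chloroquine plus artemisinin control wells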; conditions: P. falciparum 3D7 erythrocytic growth, LDH absorbance, 72 h; at 2 µM; stronger effect = higher value
[5] = target: Calcium-dependent protein kinase 1 (Plasmodium falciparum (isolate 3D7)) (UniProt P62344); experiment: PfCDPK1 kinase inhibitors, biochemical, TCAMS library (AID 1159585; cut-off not given, nearly all actives have IC50 up to about 0.98 µM;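 further: inhibitors leave more ATP so luminescence rises with inhibition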); conditions: recombinant PfCDPK1, Kinase-Glo ATP depletion luminescence
[6] = target: Plasmodium falciparum protein kinase 6 (PK6, PF3D7_1337100) (UniProt Q8IDW1); experiment: PfPK6 kinase inhibitors, biochemical, TCAMS library (AID 1159586); conditions: recombinant PfPK6, Kinase-Glo ATP depletion luminescence
[7] = target: Protein kinase 7 (PK7), Plasmodium falciparum 3D7 (PF3D7_0213400) (UniProt Q7YTF7); experiment: inhibition of Plasmodium PK7 catalytic activity – biochemical, TCAMS antimalarial set, Kinase-Glo luminescence (AID 1159587); conditions: recombinant PfPK7, Kinase-Glo ATP depletion luminescence
[8] = target: Calcium-dependent protein kinase 4 (Plasmodium falciparum (isolate 3D7)) (UniProt Q8IBS5); experiment: PfCDPK4 kinase inhibitors, biochemical, TCAMS library (AID 1159588; cut-off not given, nearly all actives have IC50 up to about 0.91 µM); conditions: recombinant PfCDPK4, Kinase-Glo ATP depletion luminescence
Sequence of Calcium-dependent protein kinase 4 (Plasmodium falciparum (isolate 3D7)) (Q8IBS5 whole entry, looked up): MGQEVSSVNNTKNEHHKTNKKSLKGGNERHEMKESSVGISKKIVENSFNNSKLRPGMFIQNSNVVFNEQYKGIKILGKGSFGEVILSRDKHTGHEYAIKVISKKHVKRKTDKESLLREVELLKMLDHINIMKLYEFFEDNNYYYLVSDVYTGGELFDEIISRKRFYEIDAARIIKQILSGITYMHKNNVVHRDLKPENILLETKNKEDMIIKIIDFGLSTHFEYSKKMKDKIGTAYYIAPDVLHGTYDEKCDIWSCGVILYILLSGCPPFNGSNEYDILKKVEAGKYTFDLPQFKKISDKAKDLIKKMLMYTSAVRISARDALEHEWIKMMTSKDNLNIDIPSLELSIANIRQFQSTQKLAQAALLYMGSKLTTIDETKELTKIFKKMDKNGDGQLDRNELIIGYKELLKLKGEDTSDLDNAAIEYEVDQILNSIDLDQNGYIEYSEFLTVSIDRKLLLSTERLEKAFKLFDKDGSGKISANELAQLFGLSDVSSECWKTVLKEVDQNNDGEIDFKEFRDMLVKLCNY

Sequence of Plasmodium falciparum protein kinase 6 (PK6, PF3D7_1337100) (Q8IDW1 1-305): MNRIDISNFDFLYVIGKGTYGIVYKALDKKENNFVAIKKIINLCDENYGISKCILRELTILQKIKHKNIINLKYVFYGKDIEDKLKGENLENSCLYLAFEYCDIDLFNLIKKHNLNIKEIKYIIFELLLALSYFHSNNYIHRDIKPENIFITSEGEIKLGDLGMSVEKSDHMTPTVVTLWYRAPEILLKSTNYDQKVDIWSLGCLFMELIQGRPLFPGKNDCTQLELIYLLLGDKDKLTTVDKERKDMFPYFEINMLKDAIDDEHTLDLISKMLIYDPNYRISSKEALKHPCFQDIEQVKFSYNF
Sequence of L-lactate dehydrogenase (Plasmodium falciparum (isolate CDC / Honduras)) (Q27743 whole entry, looked up): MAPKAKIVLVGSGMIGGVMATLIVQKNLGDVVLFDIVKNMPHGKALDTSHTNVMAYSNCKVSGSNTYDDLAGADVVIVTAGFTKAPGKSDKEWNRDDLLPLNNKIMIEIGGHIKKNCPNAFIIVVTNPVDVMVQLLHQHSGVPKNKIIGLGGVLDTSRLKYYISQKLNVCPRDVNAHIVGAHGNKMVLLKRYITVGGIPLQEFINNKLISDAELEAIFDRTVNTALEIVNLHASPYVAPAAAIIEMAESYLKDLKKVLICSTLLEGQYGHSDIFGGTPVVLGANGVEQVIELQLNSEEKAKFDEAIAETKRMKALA
Sequence of Protein kinase 7 (PK7), Plasmodium falciparum 3D7 (PF3D7_0213400) (Q7YTF7 1-343): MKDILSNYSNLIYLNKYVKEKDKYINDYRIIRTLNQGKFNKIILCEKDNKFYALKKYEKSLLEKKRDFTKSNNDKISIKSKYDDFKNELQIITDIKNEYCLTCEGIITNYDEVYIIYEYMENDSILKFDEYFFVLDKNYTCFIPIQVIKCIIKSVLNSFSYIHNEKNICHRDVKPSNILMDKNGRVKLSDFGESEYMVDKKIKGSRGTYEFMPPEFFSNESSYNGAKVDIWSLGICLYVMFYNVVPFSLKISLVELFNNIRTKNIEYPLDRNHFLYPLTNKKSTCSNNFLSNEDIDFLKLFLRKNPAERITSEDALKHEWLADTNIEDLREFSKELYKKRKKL
Sequence of Calcium-dependent protein kinase 1 (Plasmodium falciparum (isolate 3D7)) (P62344 whole entry, looked up): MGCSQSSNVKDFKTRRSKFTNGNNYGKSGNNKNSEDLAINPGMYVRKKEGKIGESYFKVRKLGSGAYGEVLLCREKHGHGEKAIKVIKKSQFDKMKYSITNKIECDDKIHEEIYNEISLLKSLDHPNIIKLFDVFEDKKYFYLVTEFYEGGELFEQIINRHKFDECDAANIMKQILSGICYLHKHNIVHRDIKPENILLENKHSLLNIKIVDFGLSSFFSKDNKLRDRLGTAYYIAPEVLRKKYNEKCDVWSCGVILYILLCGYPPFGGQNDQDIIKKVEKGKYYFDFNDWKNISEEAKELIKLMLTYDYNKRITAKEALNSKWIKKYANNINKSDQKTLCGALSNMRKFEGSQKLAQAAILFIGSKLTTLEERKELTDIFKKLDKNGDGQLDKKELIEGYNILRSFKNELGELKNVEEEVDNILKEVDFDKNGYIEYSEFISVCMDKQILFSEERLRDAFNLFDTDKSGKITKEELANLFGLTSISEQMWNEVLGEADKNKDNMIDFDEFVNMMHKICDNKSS

O=C(Nc1cccc(F)c1)N(Cc1ccc(-c2cccc(CN3CCNCC3)c2)cc1)C1CCN(Cc2ccccc2)CC1
inactive: inhibition [2] 13% | inhibition [3] -1% | outcome [5] | outcome [6] | outcome [7] | outcome [8]
active: growth inhibition [1] 54% | growth inhibition [4] 97%

O=C(NC1CCN(Cc2ccc(O)cc2)CC1)c1ccc(Cl)c(Cl)c1
inactive: growth inhibition [1] 3% | inhibition [2] 1% | inhibition [3] 4% | outcome [5] | outcome [6] | outcome [7] | outcome [8]
active: growth inhibition [4] 95%

CCCc1ccc(NC(=O)c2cccc(CN3CCCN(Cc4cccc(O)c4)CC3)c2)cc1
inactive: growth inhibition [1] 40% | inhibition [2] 15% | inhibition [3] -2% | outcome [5] | outcome [6] | outcome [7] | outcome [8]
active: growth inhibition [4] 97%

COc1ccc(Nc2nc(N)c3cc(OC)c(OC)cc3n2)cc1OC
active: growth inhibition [4] 99%
inactive: growth inhibition [1] 5% | inhibition [2] -4% | inhibition [3] -7% | outcome [5] | outcome [6] | outcome [7] | outcome [8]

CS(=O)(=O)Nc1ccc(-c2ccc3ccnc(N)c3c2)cc1
active: growth inhibition [1] 75% | growth inhibition [4] 85%
inactive: inhibition [2] 31% | inhibition [3] -3% | outcome [5] | outcome [6] | outcome [7] | outcome [8]

COc1cccc(CCNCCCCCCNCCc2ccc(Cl)cc2)c1
inactive: growth inhibition [1] 3% | inhibition [2] 32% | inhibition [3] -1% | outcome [5] | outcome [6] | outcome [7] | outcome [8]
active: growth inhibition [4] 100%

CCOc1cc2ccccc2cc1CNCCCCCCNCc1cc2ccccc2cc1OCC
inactive: inhibition [3] 2% | outcome [5] | outcome [6] | outcome [7] | outcome [8]
active: growth inhibition [1] 76% | inhibition [2] 99% | growth inhibition [4] 101%

OCC1CCN(Cc2cccc(-c3ccc(-c4nc5ccc(F)cc5[nH]4)cc3)c2)CC1
active: growth inhibition [1] 86% | growth inhibition [4] 101%
inactive: inhibition [2] 11% | inhibition [3] 4% | outcome [5] | outcome [6] | outcome [7] | outcome [8]

Cc1cc(CNCC2CCC(CNCCCc3ccccc3)CC2)ccc1O (stereo not given)
active: growth inhibition [4] 101%
inactive: growth inhibition [1] 0% | inhibition [2] 25% | inhibition [3] 7% | outcome [5] | outcome [6] | outcome [7] | outcome [8]

CC1(C)N=C(N)N=C(N)N1OCCCCCOc1ccccc1
inactive: inhibition [3] 4% | outcome [5] | outcome [6] | outcome [7] | outcome [8]
active: growth inhibition [1] 97% | inhibition [2] 61% | growth inhibition [4] 95%

Cc1cc(F)ccc1[C@H]1CNCCN1C(=O)N(C)C(C)(C)c1cc(C(F)(F)F)cc(C(F)(F)F)c1
inactive: inhibition [2] 24% | inhibition [3] -4% | outcome [5] | outcome [6] | outcome [7] | outcome [8]
active: growth inhibition [1] 100% | growth inhibition [4] 101%

O=C(Nc1cccc(C(F)(F)F)c1)N1CCOC(CCN2CCC(c3ccccc3)CC2)(c2ccc(Cl)c(Cl)c2)C1 (stereo not given)
active: growth inhibition [1] 69% | growth inhibition [4] 87%
inactive: inhibition [2] 15% | inhibition [3] 8% | outcome [5] | outcome [6] | outcome [7] | outcome [8]

Cc1cc(C(=O)CN2C(=O)NC3(CCOc4ccccc43)C2=O)c(C)n1Cc1ccc(F)cc1 (stereo not given)
active: growth inhibition [1] 84% | growth inhibition [4] 95%
inactive: inhibition [2] 1% | inhibition [3] 0% | outcome [5] | outcome [6] | outcome [7] | outcome [8]

COc1ccccc1-c1csc(C(=O)NCC2CCN(Cc3ccc(C(C)C)cc3)C2)c1 (stereo not given)
inactive: growth inhibition [1] 6% | inhibition [2] 24% | inhibition [3] 1% | outcome [5] | outcome [6] | outcome [7] | outcome [8]
active: growth inhibition [4] 81%

O=C(Nc1cccc(CN2CCCN(CC3CC3)CC2)c1)c1ccc(Cl)c(Cl)c1
active: growth inhibition [4] 92%
inactive: growth inhibition [1] 5% | inhibition [2] 13% | inhibition [3] 4% | outcome [5] | outcome [6] | outcome [7] | outcome [8]

CC1(C)CCCN(c2ncc(-c3cccc(CNCc4ccccc4O)c3)cn2)C1
inactive: inhibition [2] 35% | inhibition [3] -4% | outcome [5] | outcome [6] | outcome [7] | outcome [8]
active: growth inhibition [1] 82% | growth inhibition [4] 96%

O=C(/C=C/c1ccc(Cl)c(Cl)c1)N1CCC(CN2CCC(c3c[nH]c4ncccc34)CC2)CC1
inactive: growth inhibition [1] 20% | inhibition [2] 38% | inhibition [3] -1% | outcome [5] | outcome [6] | outcome [7] | outcome [8]
active: growth inhibition [4] 84%

Cc1ccc(NC(=O)c2ccc(CN3CCCN(CC4CCCCC4)CC3)cc2)cc1F
active: growth inhibition [1] 61% | inhibition [2] 51% | growth inhibition [4] 92%
inactive: inhibition [3] -2% | outcome [5] | outcome [6] | outcome [7] | outcome [8]

COc1ccc(-c2cccc(CNC3CCN(CC4Cn5c(=O)ccc6ccc(F)c4c65)CC3)c2)cc1 (stereo not given)
active: growth inhibition [1] 74% | growth inhibition [4] 101%
inactive: inhibition [2] 22% | inhibition [3] 0% | outcome [5] | outcome [6] | outcome [7] | outcome [8]

Cc1cccc2[nH]c(-c3ccc(-c4ccc(CNCCc5ccncc5)cc4)cc3)nc12
active: growth inhibition [1] 98% | growth inhibition [4] 100%
inactive: inhibition [2] 34% | inhibition [3] 0% | outcome [5] | outcome [6] | outcome [7] | outcome [8]

CN1CCN(CC(=O)Nc2cccc(-c3ccc(-c4nc5ccc(F)cc5[nH]4)s3)c2)CC1
inactive: inhibition [3] -4% | outcome [5] | outcome [6] | outcome [7] | outcome [8]
active: growth inhibition [1] 94% | inhibition [2] 71% | growth inhibition [4] 101%

C[C@H](Cc1ccc(OCCCOc2ccc(C[C@@H](C)NC[C@H](O)c3cccc(Cl)c3)cc2)cc1)NC[C@H](O)c1cccc(Cl)c1
active: growth inhibition [1] 92% | inhibition [2] 99% | growth inhibition [4] 99%
inactive: inhibition [3] 0% | outcome [5] | outcome [6] | outcome [7] | outcome [8]

Nc1cc(-c2ccc(-c3cccs3)s2)nc2ccccc12
active: growth inhibition [1] 50% | growth inhibition [4] 100%
inactive: inhibition [2] 32% | inhibition [3] 5% | outcome [5] | outcome [6] | outcome [7] | outcome [8]

CC1(C)N=C(N)N=C(N)N1OCCCOc1c(Cl)cc(Cl)cc1Cl
inactive: inhibition [3] -2% | outcome [5] | outcome [6] | outcome [7] | outcome [8]
active: growth inhibition [1] 97% | inhibition [2] 65% | growth inhibition [4] 94%

c1ccc(-c2cc(NCCCn3ccnc3)nc(-c3cccnc3)n2)cc1
active: growth inhibition [4] 84%
inactive: growth inhibition [1] 6% | inhibition [2] 15% | inhibition [3] 0% | outcome [5] | outcome [6] | outcome [7] | outcome [8]

COc1ccc2nccc([C@@H](O)CN3CCC(NCC(=O)Nc4cc(F)cc(F)c4)CC3)c2n1
inactive: growth inhibition [1] 28% | inhibition [2] 18% | inhibition [3] -8% | outcome [5] | outcome [6] | outcome [7] | outcome [8]
active: growth inhibition [4] 89%

COc1ccccc1CNC(=O)c1cc(Br)cc(N2CCN(c3ccncc3)CC2)c1
inactive: inhibition [2] 43% | inhibition [3] 0% | outcome [5] | outcome [6] | outcome [7] | outcome [8]
active: growth inhibition [1] 76% | growth inhibition [4] 95%

CCn1c(Sc2ccc(C#N)c([N+](=O)[O-])c2)nnc1-c1ccc(OC)cc1
active: growth inhibition [1] 94% | growth inhibition [4] 98%
inactive: inhibition [2] -8% | inhibition [3] 2% | outcome [5] | outcome [6] | outcome [7] | outcome [8]

CCN(CCCN1CCCCC1)c1cc(C)nc(Nc2cccc(C(F)(F)F)c2C)n1
active: inhibition [2] 57% | growth inhibition [4] 99%
inactive: growth inhibition [1] 37% | inhibition [3] -2% | outcome [5] | outcome [6] | outcome [7] | outcome [8]

CC(=O)Nc1ccc(Nc2c3ccccc3nc3ccccc23)cc1
active: growth inhibition [1] 62% | growth inhibition [4] 89%
inactive: inhibition [2] 41% | inhibition [3] 3% | outcome [5] | outcome [6] | outcome [7] | outcome [8]

Cc1[nH]c(C)c(-c2ccc(OCc3cc(F)cc(F)c3)nc2)c(=O)c1Br
inactive: inhibition [2] 37% | inhibition [3] -7% | outcome [5] | outcome [6] | outcome [7] | outcome [8]
active: growth inhibition [1] 97% | growth inhibition [4] 98%

CSc1nc2nc(C)c(Cc3cccc(F)c3)c(C)n2n1
inactive: growth inhibition [1] 45% | inhibition [2] 3% | inhibition [3] 0% | outcome [5] | outcome [6] | outcome [7] | outcome [8]
active: growth inhibition [4] 87%

O=C(Nc1cccc(-c2ccc(-c3nc4ccc(C(F)(F)F)cc4[nH]3)s2)c1)c1ccncc1
inactive: growth inhibition [1] 46% | inhibition [3] -13% | outcome [5] | outcome [6] | outcome [7] | outcome [8]
active: inhibition [2] 79% | growth inhibition [4] 99%

Cc1nc(N)nc(N)c1OCCCCOc1ccccc1
inactive: growth inhibition [1] 4% | inhibition [3] -1% | outcome [5] | outcome [6] | outcome [7] | outcome [8]
active: inhibition [2] 62% | growth inhibition [4] 94%

O=C(Nc1ccc(C(=O)N2CCN(CCN3CCN(c4cccc(C(F)(F)F)c4)CC3)CC2)cc1)c1ccc(C(F)(F)F)cc1
inactive: growth inhibition [1] 28% | inhibition [2] 39% | inhibition [3] 0% | outcome [5] | outcome [6] | outcome [7] | outcome [8]
active: growth inhibition [4] 95%

N#Cc1ccc(N(CCOc2ccc3c(c2)CCC(=O)N3)Cc2ccccc2C(F)(F)F)cc1C(F)(F)F
active: growth inhibition [1] 64% | growth inhibition [4] 98%
inactive: inhibition [2] 19% | inhibition [3] 1% | outcome [5] | outcome [6] | outcome [7] | outcome [8]

COc1c(C2CCN(CCCCNC(=O)c3ccc(-c4ccc(Cl)cc4)c(OCC(N)=O)c3)CC2)ccc2c1CCCC2
active: growth inhibition [4] 97%
inactive: growth inhibition [1] 11% | inhibition [2] 43% | inhibition [3] 3% | outcome [5] | outcome [6] | outcome [7] | outcome [8]

O=C(Cc1cccs1)NCC(c1ccccc1Cl)c1c[nH]c2ccccc12 (stereo not given)
inactive: inhibition [2] 12% | inhibition [3] 1% | outcome [5] | outcome [6] | outcome [7] | outcome [8]
active: growth inhibition [1] 56% | growth inhibition [4] 91%

COc1ccccc1CN1CCC(CNC(=O)c2cc(-c3ccc(N(C)C)cc3)cs2)C1 (stereo not given)
active: growth inhibition [4] 82%
inactive: growth inhibition [1] 16% | inhibition [2] 17% | inhibition [3] -5% | outcome [5] | outcome [6] | outcome [7] | outcome [8]

CN1CCC(C(=O)Nc2cccc(-c3cccc(-c4nc5ccc(F)cc5[nH]4)c3)c2)CC1
active: growth inhibition [4] 101%
inactive: growth inhibition [1] 27% | inhibition [2] 32% | inhibition [3] 0% | outcome [5] | outcome [6] | outcome [7] | outcome [8]
